Bioassay records as filed in PubChem BioAssay.
G9a inh: qHTS Assay for Inhibitors of Histone Lysine Methyltransferase G9a. Histone-lysine N-methyltransferase EHMT2 (Homo sapiens), Q96KQ7. G9a H3K9 monomethylation, AlphaScreen, 2 h. Potency, µM (top dose mostly 102 µM), for inactives: at the highest dose activity, negative = inhibition, hits mostly inhibitors. actives 8.8% (n = 350,000). AID 504332, 2011; also: % is scaled to controls: 0 for no effect and ±100 for the full control effect; nearly all actives have a fitted effect of over 75% in size
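AlphaScreen detection with an anti-monomethyl H3K9 antibody quantified product after a 2 h room-temperature reaction containing 500 nM biotinylated H3K9 peptide, 20 µM SAM and 20 nM enzyme, which had been preincubated 15 min with compound.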
L3MBTL1 inh: qHTS Assay for the Inhibitors of L3MBTL1. Lethal(3)malignant brain tumor-like protein 1 (Homo sapiens), Q9Y468. AlphaScreen L3MBTL1–H3K9me1 peptide binding. Potency, µM (series often up to 57.1 µM), for the others: at the top dose activity, negative = inhibition, most hits filed as inhibitors. actives 0.66% (n = 230,000). AID 485360, 2010; also: % is scaled to controls: 0 for no effect and ±100 for the full control effect; nearly all actives have a fitted effect of over 60% in size
Target sequence (Q9Y468 whole entry, looked up): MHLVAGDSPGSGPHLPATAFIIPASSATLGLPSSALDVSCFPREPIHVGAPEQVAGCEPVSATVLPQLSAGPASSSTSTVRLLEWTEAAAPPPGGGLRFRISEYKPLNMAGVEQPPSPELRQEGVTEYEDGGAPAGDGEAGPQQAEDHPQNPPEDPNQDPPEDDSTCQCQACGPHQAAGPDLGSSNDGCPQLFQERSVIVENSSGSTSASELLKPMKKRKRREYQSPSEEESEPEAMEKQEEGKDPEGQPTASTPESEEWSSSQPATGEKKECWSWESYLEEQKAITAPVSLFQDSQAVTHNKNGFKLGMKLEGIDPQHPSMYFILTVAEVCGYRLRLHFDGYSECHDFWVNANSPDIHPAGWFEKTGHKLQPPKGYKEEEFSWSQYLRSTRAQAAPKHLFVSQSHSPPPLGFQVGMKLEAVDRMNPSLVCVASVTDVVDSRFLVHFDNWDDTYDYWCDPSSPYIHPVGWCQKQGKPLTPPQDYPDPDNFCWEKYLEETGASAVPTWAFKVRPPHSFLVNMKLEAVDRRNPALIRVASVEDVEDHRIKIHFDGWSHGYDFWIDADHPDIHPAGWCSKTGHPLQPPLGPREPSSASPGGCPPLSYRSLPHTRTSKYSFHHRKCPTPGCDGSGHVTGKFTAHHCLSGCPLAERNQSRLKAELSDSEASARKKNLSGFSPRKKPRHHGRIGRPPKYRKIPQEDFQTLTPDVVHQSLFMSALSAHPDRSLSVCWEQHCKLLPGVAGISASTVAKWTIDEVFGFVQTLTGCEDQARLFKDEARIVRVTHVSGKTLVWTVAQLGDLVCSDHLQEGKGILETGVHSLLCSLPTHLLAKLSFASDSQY
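Read-out is AlphaScreen signal from streptavidin donor and nickel chelate acceptor beads (10 ug/mL final each) bridging L3MBTL1 (50 nM) and biotinylated K9-monomethylated H3(1-15) peptide (75 nM), after 30 min compound exposure at room temperature.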
HP1b chromo inh: HTS for Inhibitors of HP1-beta Chromodomain Interactions with Methylated Histone Tails. AlphaScreen HP1-beta / biotin-H3K9me3 peptide binding. Potency, µM (doses to about 114 µM), without a hit: top-dose activity change, negative = inhibition, usual class: inhibitors. actives 0.56% (n = 390,000); also: nearly all actives have a fitted effect of over 70% in size
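Compound inhibition of the preformed complex between 50 nM HP1-beta and 50 nM biotinylated H3K9me3 peptide was read by AlphaScreen. Buffer was PBS pH 7.4 with 0.01% Tween-20. Incubations ran 30 min at room temperature, with 10 ug/mL donor/acceptor beads.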
JMJD2A Tudor: qHTS Assay for Inhibitors of JMJD2A-Tudor Domain. actives 4.4% (n = 390,000). Potency, µM (top dose mostly 114 µM), inactives show at the highest dose activity change, negative = inhibition, usual class: inhibitors. AlphaScreen JMJD2A-Tudor / H3K4me3 peptide binding; also: % is scaled to controls: 0 for no effect and ±100 for the full control effect; nearly all actives have a fitted effect of over 50% in size
BAZ2B block: qHTS Assay for Inhibitors of BAZ2B. actives 4.4% (n = 360,000). Bromodomain adjacent to zinc finger domain protein 2B (Homo sapiens), Q9UIF8. Potency, µM (series often up to 114 µM), without a hit: at the highest dose activity change, negative = inhibition, actives largely listed as inhibitors. AlphaScreen BAZ2B-H3K14Ac peptide displacement. AID 504333, 2011; also: % is scaled to controls: 0 for no effect and ±100 for the full control effect; nearly all actives have a fitted effect of over 60% in size
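Multi-concentration screen (max 110 uM) measuring displacement of acetylated histone H3 peptide from BAZ2B by AlphaScreen, using 50 nM protein, 50 nM peptide and 10 ug/mL streptavidin donor plus Ni-chelate acceptor beads.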
Numbers without * were called inactive; ? = inconclusive; nt = not tested or not shown; [ ] = remark or other dose. Sampled rows, rich in hits. Any-hit rate of the full collection: about 11%. Calls follow the shape of the dose curve; as a rule, active = well fitted inhibition curve with a large enough effect; inconclusive = small, poorly fitted or top-dose-only effect; inactive = no such curve, though single readings can be large or run the other way. Potency is read from the fitted curve at half-maximal effect.

SMILES	G9a inh	L3MBTL1 inh	HP1b chromo inh	JMJD2A Tudor	BAZ2B block
NS(=O)(=O)Nc1c(Br)cc(Br)c2cccnc12	nt	nt	17.0%	?	nt
CC(=O)c1ccc(N=Nc2c(C)[nH]n(-c3ccccc3)c2=O)cc1	3.55µM*	-23.1%	?	?	31.6µM*
Cc1cc(OCc2n[nH]c(=S)n2-c2ccccc2)ccc1Cl	nt	-0.1%	7.7%	?	-7.4%
CCc1c(-c2ccccc2)nc2sc3c(c2c1N)CCCC3	2.0%	-9.3%	10.3%	-21.6%	-29.5%
CCCC1C2C(=O)N(c3ccccc3OC)C(=O)C2ON1c1ccccc1 (stereo not given)	7.9%[59 µM]	0.0%	77.9%	-5.0%	0.8%
CCOC(=O)c1c(C)[nH]c(C(=O)N/N=C/c2cc([N+](=O)[O-])ccc2O)c1C	?	nt	-4.4%	79.4µM*	44.7µM*
Cc1ccsc1/C=N/Nc1cccc(C(=O)O)c1	44.7µM*	nt	19.4%	-26.2%	-14.6%
COC(=O)/C=C/C(=O)N1CCN(c2ccccc2)CC1	50.1µM*	1.9%	30.3%	-8.8%	7.1%
CCOC(=O)c1cccnc1SCC(=O)Nc1ccc(C)cc1C	12.8%[59 µM]	nt	-1.1%	0.6%	4.3%
CN(C)c1ccc(-n2c(CCC(=O)O)ccc2-c2ccccc2)cc1	11.2µM*	nt	?	50.1µM*	28.2µM*
Clc1cccc(-c2ccc(C=Nc3ccc(N4CCOCC4)cc3)o2)c1Cl	14.1µM*	-28.9%	-15.1%	25.1µM*	17.8µM*
Cc1sc(N)nc1-c1ccccc1	-49.6%	0.1%	-5.6%	-30.7%	-12.7%
CCCC(=O)NC(c1ccc(Cl)cc1Cl)c1ccc2cccnc2c1O (stereo not given)	20.0%	3.5%	43.9%	-19.2%	-1.8%
Cc1cccc2c1cnn2C(=O)Nc1ccc(Br)cc1F	35.5µM*	nt	24.2%	10.1%	-6.0%
CCOC(=O)C1=C(C)OC(N)=C(C#N)C1c1ccc(C)o1 (stereo not given)	?	nt	44.1%	-21.5%	-21.8%
COc1cccc(C2C(C(=O)c3ccc(C)o3)=C(O)C(=O)N2c2cc(C)on2)c1 (stereo not given)	44.7µM*	nt	12.0%	-12.3%	?
COc1ccc(OC)c2c1cc(C(=O)N[C@@H](C)C(=O)N[C@@H](C(=O)O)c1ccccc1)n2C	-19.0%	nt	25.7%	-13.0%	-1.4%
Cc1ccc(NC(=O)CN2C(=O)S/C(=C\c3ccccn3)C2=O)cc1	-12.2%[59 µM]	13.6%	37.4%	-3.4%	3.8%
Cc1ccccc1OCc1n[nH]c(=S)n1-c1cccc(Cl)c1	11.2µM*	-14.3%	36.5%	-24.9%	-28.0%
CN(CCC#N)C(=O)COC(=O)c1ccc2c(=O)n3c(nc2c1)CCC3	10.0%	?	32.4%	-17.4%	-2.1%
O=C1CCCC2=C1C1O[C@](CCCCN3C(=O)c4ccccc4C3=O)(Cc3ccccc31)O2	nt	nt	nt	nt	-29.7%[22.9 µM]
O=C(Nc1ccc2oc(-c3ccncc3)nc2c1)c1ccco1	39.8µM*	nt	68.1%	-29.7%	?
CCCOc1ccc(C2C(=O)N(C3CCCCC3)CC(=O)N2CCCOCC)cc1OC (stereo not given)	7.94µM*	5.3%	35.8%	8.5%	5.1%
COC(=O)c1sc(S(=O)(=O)Nc2c(C)nn(C)c2C)c(C(=O)OC)c1C	56.2µM*	?	30.5%	1.0%	-3.1%
CC(=O)c1sc(NCc2ccc(C)cc2)nc1C	56.2µM*	nt	24.0%	-23.8%	-21.7%
COc1cnc(-c2ccccn2)nc1Sc1ccccc1Cl	100.0%[59 µM]	-20.3%	4.0%	?	-35.7%[57.1 µM]
Oc1c(Br)cc(Br)cc1/C=N/Nc1ccc(Cl)nn1	24.2%[2.33 µM]	nt	62.8%	?	-10.2%
COc1cccc(S(=O)(=O)N2CCN(c3nc(-c4cccs4)nc4ccccc34)CC2)c1	nt	nt	38.4%	-18.4%	nt
Clc1ccc(/C=N/N2CCN(Cc3ccccc3)CC2)cc1	50.1µM*	-21.2%	?	56.2µM*	44.7µM*
